For one sequence, binding signal results are on record in publication PMC7862700, “An all-to-all approach to the identification of sequence-specific readers for epigenetic DNA modifications on cytosine”.

Common to all, as to assay: DAPPL (digital affinity profiling via proximity ligation, sequencing); 10 mM Tris-HCl pH 7.5, 50 mM NaCl, 1 mM DTT, 4% glycerol, room temperature, 30 min; GST-TFs on glutathione beads, 16-mer random dsDNA library, 0.1% formaldehyde crosslink after washing; high values mean tight binding
Details in all cases: protein: recombinant; tags: N-terminal GST; dsDNA, one strand shown

One assay concerns the target T1, FLI1 (Homo sapiens, UniProt Q01543 1-452).
T1 sequence: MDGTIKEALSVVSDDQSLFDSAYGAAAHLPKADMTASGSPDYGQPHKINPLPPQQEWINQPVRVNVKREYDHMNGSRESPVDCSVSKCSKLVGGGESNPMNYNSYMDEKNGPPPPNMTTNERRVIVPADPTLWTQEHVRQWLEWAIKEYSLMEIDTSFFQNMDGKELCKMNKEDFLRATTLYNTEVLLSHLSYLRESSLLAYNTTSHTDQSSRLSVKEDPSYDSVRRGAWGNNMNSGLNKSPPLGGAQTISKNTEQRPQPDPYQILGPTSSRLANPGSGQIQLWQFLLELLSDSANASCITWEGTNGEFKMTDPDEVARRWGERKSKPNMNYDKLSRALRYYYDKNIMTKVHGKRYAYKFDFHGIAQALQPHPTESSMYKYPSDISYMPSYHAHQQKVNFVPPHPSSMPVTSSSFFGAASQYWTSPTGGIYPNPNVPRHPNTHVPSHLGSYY
A digest of the protocol:
(§1)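 The binding signal reported is, for every hexamer, its read frequency for a factor over its read frequency for the tag-only sample. Reads came from pools of yeast-expressed, GST-fused human transcription factors on glutathione beads, barcoded with DNA and mixed with that sample, which were incubated with 200 nmole of a random double-stranded 16-mer DNA library in Tris/NaCl/DTT/glycerol buffer at room temperature for 30 min. After washing, the pools were crosslinked with 0.1% formaldehyde, proximity-ligated with BsaI/T4 ligase for 1 h at 37 °C, PCR-amplified and sequenced on an Illumina NextSeq500.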

The target in the next assay is T2, ELK1 (Homo sapiens, UniProt P19419 1-428).
T2 sequence: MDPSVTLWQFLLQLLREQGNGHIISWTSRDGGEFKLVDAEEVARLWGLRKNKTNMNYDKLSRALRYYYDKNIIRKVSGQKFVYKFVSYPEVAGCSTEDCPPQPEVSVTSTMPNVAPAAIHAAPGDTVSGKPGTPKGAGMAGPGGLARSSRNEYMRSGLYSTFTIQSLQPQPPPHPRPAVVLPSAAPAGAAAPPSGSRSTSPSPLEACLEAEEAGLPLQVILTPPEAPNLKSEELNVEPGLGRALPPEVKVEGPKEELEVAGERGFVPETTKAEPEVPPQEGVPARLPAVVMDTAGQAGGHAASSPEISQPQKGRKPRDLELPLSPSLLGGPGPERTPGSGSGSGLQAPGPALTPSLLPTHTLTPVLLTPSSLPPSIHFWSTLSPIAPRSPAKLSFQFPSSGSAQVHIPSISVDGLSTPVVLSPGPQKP
In a few lines:
as §1

Another assay concerns the target T3, GABPA (Homo sapiens, UniProt Q06546 1-454).
T3 sequence: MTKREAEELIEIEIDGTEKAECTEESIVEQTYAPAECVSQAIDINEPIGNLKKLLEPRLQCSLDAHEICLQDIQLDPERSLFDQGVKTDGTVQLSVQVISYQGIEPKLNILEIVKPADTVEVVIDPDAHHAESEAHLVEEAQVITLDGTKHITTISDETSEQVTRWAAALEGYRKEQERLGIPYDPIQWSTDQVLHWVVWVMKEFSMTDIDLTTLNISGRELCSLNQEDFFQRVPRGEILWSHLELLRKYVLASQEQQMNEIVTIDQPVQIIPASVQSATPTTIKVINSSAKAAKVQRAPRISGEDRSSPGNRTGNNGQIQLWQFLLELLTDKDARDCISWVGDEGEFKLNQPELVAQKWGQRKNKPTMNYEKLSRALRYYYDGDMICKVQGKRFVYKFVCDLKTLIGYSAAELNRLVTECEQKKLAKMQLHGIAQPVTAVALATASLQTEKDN
In a few lines: as §1

A further assay has as its target T4, ERG (Homo sapiens, UniProt P11308 1-479).
T4 sequence: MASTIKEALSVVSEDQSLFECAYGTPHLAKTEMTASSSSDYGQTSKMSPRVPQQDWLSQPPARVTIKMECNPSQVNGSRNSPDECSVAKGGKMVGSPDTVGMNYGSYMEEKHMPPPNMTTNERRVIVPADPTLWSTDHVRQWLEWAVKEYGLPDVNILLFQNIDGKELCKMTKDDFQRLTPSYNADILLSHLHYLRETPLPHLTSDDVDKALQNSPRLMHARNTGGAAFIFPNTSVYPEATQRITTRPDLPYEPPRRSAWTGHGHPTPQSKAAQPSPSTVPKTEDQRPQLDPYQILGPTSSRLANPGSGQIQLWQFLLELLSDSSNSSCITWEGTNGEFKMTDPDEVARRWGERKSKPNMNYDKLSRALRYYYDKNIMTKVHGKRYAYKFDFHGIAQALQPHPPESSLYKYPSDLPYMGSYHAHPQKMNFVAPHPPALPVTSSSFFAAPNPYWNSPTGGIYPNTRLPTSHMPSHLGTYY
In a few lines:
as §1

In another assay the target is ELF1 (Homo sapiens, UniProt P32519 1-619). A digest of the protocol: as §1
In another assay the target is T5, EHF (Homo sapiens, UniProt Q9NZC4 1-300).
T5 sequence: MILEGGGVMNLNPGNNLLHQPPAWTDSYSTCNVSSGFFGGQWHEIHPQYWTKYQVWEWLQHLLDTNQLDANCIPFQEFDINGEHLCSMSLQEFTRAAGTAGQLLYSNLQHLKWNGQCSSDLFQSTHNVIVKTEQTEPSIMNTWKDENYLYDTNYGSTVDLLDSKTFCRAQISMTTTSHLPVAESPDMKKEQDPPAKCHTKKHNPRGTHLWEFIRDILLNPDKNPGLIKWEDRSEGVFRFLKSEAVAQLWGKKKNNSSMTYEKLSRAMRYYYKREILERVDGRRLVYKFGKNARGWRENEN
In a few lines:
as §1

Another assay concerns the target SPI1 (Homo sapiens, UniProt P17947 1-270). A digest of the protocol:
as §1

The target in a further assay is SPIB (Homo sapiens, UniProt Q01892 1-262). A digest of the protocol: as §1
A further assay concerns the target T6, ELK3 (Homo sapiens, UniProt P41970 1-407).
T6 sequence: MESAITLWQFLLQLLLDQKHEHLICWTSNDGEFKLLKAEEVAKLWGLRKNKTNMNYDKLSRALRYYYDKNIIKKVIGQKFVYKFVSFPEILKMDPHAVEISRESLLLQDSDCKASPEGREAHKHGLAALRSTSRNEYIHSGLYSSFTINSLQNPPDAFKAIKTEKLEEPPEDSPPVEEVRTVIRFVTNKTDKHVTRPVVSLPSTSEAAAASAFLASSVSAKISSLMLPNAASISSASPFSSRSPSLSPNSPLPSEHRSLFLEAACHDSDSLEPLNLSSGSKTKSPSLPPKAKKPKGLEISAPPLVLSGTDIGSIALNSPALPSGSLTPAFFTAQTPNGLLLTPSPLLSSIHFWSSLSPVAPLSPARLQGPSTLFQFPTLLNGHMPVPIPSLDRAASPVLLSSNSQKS
A digest of the protocol: as §1

For a further assay, the target named is T7, FEV (Homo sapiens, UniProt Q99581 1-238).
T7 sequence: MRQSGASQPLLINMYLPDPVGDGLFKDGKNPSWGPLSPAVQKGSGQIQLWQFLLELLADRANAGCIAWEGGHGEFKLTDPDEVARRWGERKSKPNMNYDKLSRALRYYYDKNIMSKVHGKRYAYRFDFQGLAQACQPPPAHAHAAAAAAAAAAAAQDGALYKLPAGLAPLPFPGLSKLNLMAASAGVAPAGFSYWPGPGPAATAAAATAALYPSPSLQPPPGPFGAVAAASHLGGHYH
In a few lines:
as §1

Another assay concerns the target ETV5 (Homo sapiens, UniProt P41161 1-510). A digest of the protocol: as §1
Another assay addresses T8, SPIC (Homo sapiens, UniProt Q8N5J4 1-248).
T8 sequence: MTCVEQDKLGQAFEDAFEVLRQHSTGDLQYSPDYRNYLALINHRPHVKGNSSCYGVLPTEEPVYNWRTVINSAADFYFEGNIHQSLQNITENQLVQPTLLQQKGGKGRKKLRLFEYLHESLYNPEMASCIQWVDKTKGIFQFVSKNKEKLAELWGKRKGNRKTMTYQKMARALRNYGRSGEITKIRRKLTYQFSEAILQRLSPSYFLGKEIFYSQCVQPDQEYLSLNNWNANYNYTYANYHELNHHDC
A digest of the protocol: as §1

The next assay deals with ELF4 (Homo sapiens, UniProt Q99607 1-663). A digest of the protocol:
as §1

In another assay the target is T9, ELK4 (Homo sapiens, UniProt P28324-2 1-405).
T9 sequence: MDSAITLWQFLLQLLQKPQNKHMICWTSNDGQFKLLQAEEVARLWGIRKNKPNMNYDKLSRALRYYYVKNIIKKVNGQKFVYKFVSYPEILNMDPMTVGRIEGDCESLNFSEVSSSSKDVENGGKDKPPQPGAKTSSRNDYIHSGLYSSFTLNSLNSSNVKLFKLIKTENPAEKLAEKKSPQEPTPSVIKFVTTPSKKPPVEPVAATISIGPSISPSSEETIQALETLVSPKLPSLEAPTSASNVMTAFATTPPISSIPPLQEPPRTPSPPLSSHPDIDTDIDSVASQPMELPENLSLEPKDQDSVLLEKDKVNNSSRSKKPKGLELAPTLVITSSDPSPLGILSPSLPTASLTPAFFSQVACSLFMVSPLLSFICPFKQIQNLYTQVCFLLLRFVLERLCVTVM
In a few lines:
as §1

A further assay deals with T10, ETV2 (Homo sapiens, UniProt O00321 1-342).
T10 sequence: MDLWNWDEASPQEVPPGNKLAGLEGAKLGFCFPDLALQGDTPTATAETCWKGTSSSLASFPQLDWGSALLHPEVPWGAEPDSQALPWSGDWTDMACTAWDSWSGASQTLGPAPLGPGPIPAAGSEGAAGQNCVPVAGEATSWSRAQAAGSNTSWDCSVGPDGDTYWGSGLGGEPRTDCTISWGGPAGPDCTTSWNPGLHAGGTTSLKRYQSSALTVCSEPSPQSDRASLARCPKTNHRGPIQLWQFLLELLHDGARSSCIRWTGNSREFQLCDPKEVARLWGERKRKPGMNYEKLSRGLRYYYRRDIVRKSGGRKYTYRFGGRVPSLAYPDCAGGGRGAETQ
A digest of the protocol: as §1

Another assay concerns the target T11, ELF3 (Homo sapiens, UniProt P78545 1-371).
T11 sequence: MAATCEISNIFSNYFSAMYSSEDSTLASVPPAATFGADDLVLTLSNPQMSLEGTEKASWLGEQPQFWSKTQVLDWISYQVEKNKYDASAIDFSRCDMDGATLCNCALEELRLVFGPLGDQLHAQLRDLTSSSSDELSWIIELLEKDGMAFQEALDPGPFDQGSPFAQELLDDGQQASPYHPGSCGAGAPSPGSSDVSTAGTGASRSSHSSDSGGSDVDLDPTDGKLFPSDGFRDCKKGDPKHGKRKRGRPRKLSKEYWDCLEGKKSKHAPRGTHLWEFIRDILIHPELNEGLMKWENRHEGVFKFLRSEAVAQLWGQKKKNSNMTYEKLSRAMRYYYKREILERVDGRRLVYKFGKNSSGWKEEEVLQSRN
In a few lines: as §1

For a further assay, the target named is CRX (Homo sapiens, UniProt O43186 1-299). In a few lines: as §1
The target in another assay is ETV1 (Homo sapiens, UniProt P50549 1-477). In a few lines: as §1
Chain of ETV1 (P50549 whole entry): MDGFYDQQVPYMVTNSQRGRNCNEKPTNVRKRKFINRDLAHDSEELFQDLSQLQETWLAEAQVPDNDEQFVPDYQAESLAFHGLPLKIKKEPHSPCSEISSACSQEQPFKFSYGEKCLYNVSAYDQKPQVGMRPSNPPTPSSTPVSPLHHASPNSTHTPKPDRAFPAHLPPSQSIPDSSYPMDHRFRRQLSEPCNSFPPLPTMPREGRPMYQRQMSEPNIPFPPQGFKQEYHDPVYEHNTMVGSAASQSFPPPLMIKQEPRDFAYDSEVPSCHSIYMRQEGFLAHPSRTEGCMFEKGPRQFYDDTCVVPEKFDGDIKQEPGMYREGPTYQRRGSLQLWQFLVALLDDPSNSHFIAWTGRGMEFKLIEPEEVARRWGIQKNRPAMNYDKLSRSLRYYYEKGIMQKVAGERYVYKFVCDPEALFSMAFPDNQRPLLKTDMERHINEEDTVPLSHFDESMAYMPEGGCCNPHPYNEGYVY

Chain of ELF4 (Q99607 whole entry): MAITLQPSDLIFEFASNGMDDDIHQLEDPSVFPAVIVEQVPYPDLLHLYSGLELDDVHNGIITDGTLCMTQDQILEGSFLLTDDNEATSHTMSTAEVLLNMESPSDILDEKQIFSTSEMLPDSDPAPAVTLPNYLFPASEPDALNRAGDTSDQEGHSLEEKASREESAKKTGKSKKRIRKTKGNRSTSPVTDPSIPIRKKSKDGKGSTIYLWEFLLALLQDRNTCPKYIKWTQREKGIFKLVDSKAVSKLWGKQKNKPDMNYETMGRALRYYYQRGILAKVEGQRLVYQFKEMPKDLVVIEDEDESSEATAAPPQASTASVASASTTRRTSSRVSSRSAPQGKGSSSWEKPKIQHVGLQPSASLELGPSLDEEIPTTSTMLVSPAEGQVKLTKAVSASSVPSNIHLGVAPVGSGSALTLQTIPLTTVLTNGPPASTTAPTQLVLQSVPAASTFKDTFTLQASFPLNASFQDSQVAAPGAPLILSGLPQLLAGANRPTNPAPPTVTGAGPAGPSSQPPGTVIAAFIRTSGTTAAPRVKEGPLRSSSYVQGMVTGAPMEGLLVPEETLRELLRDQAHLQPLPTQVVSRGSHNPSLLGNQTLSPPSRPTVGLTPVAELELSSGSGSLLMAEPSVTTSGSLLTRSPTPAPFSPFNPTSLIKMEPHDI
Chain of CRX (O43186 whole entry): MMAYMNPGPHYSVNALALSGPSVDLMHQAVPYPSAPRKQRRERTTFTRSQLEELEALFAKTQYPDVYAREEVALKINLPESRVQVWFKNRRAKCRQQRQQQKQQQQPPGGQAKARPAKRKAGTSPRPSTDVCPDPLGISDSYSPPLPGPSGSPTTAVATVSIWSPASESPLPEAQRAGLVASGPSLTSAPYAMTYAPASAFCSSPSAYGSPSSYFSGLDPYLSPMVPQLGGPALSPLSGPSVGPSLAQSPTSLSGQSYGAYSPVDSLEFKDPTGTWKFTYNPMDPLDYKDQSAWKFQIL
Chain of SPIB (Q01892 whole entry): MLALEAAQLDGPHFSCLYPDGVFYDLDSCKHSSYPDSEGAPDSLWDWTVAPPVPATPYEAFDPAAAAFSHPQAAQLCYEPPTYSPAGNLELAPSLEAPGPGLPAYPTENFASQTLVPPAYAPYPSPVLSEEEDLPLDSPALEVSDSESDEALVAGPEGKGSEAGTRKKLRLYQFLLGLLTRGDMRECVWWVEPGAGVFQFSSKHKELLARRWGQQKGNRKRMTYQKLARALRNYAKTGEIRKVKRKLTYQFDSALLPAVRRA
Chain of ETV5 (P41161 whole entry): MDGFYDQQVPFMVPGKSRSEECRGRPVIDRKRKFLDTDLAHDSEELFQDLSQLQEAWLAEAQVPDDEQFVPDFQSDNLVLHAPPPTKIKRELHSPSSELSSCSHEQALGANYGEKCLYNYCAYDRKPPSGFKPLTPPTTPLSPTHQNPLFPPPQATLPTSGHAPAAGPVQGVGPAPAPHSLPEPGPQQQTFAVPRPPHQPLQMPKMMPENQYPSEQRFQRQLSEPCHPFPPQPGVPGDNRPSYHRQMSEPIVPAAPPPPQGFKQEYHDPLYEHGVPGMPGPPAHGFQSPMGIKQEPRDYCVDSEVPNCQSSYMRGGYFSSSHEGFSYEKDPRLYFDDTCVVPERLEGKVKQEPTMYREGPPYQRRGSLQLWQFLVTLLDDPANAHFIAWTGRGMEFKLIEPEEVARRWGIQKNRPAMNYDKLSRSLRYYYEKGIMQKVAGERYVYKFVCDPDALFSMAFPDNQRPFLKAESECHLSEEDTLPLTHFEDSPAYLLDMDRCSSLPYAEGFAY
Chain of ELF1 (P32519 whole entry): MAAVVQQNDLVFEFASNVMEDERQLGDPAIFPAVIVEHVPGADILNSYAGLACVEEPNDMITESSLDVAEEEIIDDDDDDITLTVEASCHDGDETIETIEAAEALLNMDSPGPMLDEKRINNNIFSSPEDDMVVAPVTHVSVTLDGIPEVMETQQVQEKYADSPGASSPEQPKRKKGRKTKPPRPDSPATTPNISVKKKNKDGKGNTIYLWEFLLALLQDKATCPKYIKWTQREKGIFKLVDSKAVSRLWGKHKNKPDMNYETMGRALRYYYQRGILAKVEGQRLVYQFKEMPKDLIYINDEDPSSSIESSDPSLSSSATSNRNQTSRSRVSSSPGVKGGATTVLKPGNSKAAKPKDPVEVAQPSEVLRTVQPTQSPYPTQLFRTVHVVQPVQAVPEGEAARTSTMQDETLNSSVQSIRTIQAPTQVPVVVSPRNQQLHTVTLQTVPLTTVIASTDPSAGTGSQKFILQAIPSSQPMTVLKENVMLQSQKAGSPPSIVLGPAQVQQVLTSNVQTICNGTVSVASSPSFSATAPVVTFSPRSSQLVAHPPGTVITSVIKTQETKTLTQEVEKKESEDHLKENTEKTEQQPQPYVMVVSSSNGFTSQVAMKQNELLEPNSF

As to TGTATA, the binding signal with FLI1 was 1.08 fold enrichment (6-mer frequency, TF over GST control); with ELK1, 1.11 fold enrichment (6-mer frequency, TF over GST control); in the assay with GABPA, 1.02 fold enrichment (6-mer frequency, TF over GST control); with ERG, 1.03 fold enrichment (6-mer frequency, TF over GST control); in the assay with ELF1 it was 1.04 fold enrichment (6-mer frequency, TF over GST control); with EHF, 1.18 fold enrichment (6-mer frequency, TF over GST control). Also, the binding signal in the assay with SPI1 is 1.03 fold enrichment (6-mer frequency, TF over GST control); with SPIB, 1.19 fold enrichment (6-mer frequency, TF over GST control); in the assay with ELK3, 1.15 fold enrichment (6-mer frequency, TF over GST control); in the assay with FEV it was 1.02 fold enrichment (6-mer frequency, TF over GST control); in the assay with ETV5, 1.15 fold enrichment (6-mer frequency, TF over GST control); with SPIC, 1.07 fold enrichment (6-mer frequency, TF over GST control). In addition, the binding signal in the assay with ELF4 was 1.06 fold enrichment (6-mer frequency, TF over GST control); with ELK4, 1.22 fold enrichment (6-mer frequency, TF over GST control); in the assay with ETV2, 1.04 fold enrichment (6-mer frequency, TF over GST control); with ELF3 it was 1.02 fold enrichment (6-mer frequency, TF over GST control); in the assay with CRX, 1.03 fold enrichment (6-mer frequency, TF over GST control); in the assay with ETV1 it was 1.16 fold enrichment (6-mer frequency, TF over GST control).
